An excerpt weighted towards active compounds, which were near 12% of everything screened.
Sfp PPTase inh: inhibitors of Bacillus subtilis Sfp phosphopantetheinyl transferase; Q9F4F7; Biochemical Sfp PPTase activity, qHTS; 310,000 compounds, 3.5% hits; Potency, µM, for inactives: largest response in the series, negative = inhibition, hits mostly inhibitors;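 further: the enzyme is Sfp with the accession as filed and its product quenches rhodamine fluorescence; 0% = enzyme reaction without inhibitor and -100% = no enzyme wells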
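Step 1, compound plus 15 nM Sfp-PPTase, 15 min, room temperature. Step 2, add rhodamine-CoA (5 uM) and BHQ-2-YbbR (12.5 uM). Step 3, read 525/598 nm fluorescence at 0 and 30 min.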
HP1b binding inh: HP1-beta chromodomain-methylated histone interaction inhibition; AlphaScreen HP1-beta / biotin-H3K9me3 peptide binding; Potency, µM (series often up to 114 µM), for the others: at the highest dose activity change, negative = inhibition, hits mostly inhibitors; 390,000 compounds, 0.56% hits; AID 540317; further: nearly all actives have a fitted effect of over 70% in size
Target sequence (P83916 whole entry, looked up): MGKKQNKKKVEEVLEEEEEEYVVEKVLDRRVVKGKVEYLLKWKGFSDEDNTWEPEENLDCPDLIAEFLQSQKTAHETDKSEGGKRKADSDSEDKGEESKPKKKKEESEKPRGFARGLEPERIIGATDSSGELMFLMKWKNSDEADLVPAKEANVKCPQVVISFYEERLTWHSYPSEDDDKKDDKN
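HP1-beta protein (50 nM final) preincubated 30 min at room temperature with biotinylated H3(1-18)K9me3 peptide (50 nM) in PBS pH 7.4, 0.01% Tween-20, then compound added for 30 min. AlphaScreen streptavidin donor/nickel chelate acceptor beads (10 ug/mL final), 30 min dark, luminescence read.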
BAZ2B block: BAZ2B (human) inhibition; Potency, µM (doses to about 114 µM), inactives show at the top dose activity change, negative = inhibition, most hits filed as inhibitors; 360,000 compounds, 4.4% hits; Q9UIF8; AID 504333; AlphaScreen BAZ2B-H3K14Ac peptide displacement; further: on the % scale 0 is the no-effect control and ±100 the full control effect; nearly all actives have a fitted effect of over 60% in size
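AlphaScreen luminescence quantifies BAZ2B engagement of H3K14Ac peptide; the protein and biotinylated peptide are both at 50 nM final, buffer PBS pH 7.4 with 0.01% Tween-20, all steps at room temperature.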
PLK1 PBD inh: inhibitors of human PLK1 polo-box domain binding | P53350 | Plk1 PBD binding of FITC phosphopeptide, fluorescence polarization | Potency, µM, for the others: max response, negative = inhibition, hits mostly inhibitors | 360,000 compounds, 2.8% hits | AID 720504; further: series mostly up to about 57 µM; on the % scale 0 is the no-effect control and ±100 the full control effect; nearly all actives have a fitted effect of over 65% in size
G9a inh: inhibitors of human histone lysine methyltransferase G9a. 350,000 compounds, 8.8% hits. G9a H3K9 monomethylation, AlphaScreen, 2 h. Potency, µM (doses to about 102 µM), without a hit: at the top dose activity, negative = inhibition, usual class: inhibitors. AID 504332; further: on the % scale 0 is the no-effect control and ±100 the full control effect; nearly all actives have a fitted effect of over 75% in size
Target sequence (Q96KQ7 913-1193 limits assumed): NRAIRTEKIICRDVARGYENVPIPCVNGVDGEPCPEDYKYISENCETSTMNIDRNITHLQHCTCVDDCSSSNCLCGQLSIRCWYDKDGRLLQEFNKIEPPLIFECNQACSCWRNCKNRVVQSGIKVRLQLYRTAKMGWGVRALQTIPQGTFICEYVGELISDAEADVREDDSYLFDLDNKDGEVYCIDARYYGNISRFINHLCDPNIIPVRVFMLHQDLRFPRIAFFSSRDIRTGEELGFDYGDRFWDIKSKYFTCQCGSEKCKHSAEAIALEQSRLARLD
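AlphaScreen read-out: biotin-H3K9 peptide (500 nM) methylation by 20 nM enzyme with 20 uM SAM, 2 h at room temperature after 15 min compound preincubation; anti-monomethyl H3K9 antibody plus donor/acceptor beads, 10 min dark.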
JMJD2A Tudor: JMJD2A Tudor domain (human) inhibition; O75164; AlphaScreen JMJD2A-Tudor / H3K4me3 peptide binding; Potency, µM (titrated, usually from 114 µM), for the others: top-dose activity change, negative = inhibition, actives largely listed as inhibitors; 390,000 compounds, 4.4% hits; further: on the % scale 0 is the no-effect control and ±100 the full control effect; nearly all actives have a fitted effect of over 50% in size
* = called active by the depositor; ? = inconclusive; / = not tested or not shown; ! = repeats disagree; [ ] = dose if it differs, or a comment. The call rests on the fitted dose curve; in most records, active means well fitted curve in the direction sought with a large enough effect; inconclusive means small, poorly fitted or top-dose-only effect, or another doubt; inactive means no such curve, though single readings can be large; an effect the other way counts as inactive or inconclusive. Potency means the concentration at half of the fitted maximal effect.

SMILES | Sfp PPTase inh | HP1b binding inh | BAZ2B block | PLK1 PBD inh | G9a inh | JMJD2A Tudor
CN(C)C(CNC(=O)CCc1c[nH]c2ccccc12)c1ccccc1 (stereo not given) | 6.0% | 7.5% | -9.1% | 0.5% | -12.8% | -18.5%
Clc1cccc(OCCCN2CCCC2)c1Cl | 13.6% | ? | -31.1% | -13.0% | ? | 20µM*
COc1ccc(N2CCN(CC(O)COc3ccccc3[N+](=O)[O-])CC2)cc1 (stereo not given) | 12.2% | ? | ? | 4.0% | ? | 28.2µM*
COc1ccc(-c2cn3cc(Cl)ccc3n2)cc1OC | -10.9% | 6.1% | ? | -12.7% | 79.4µM* | -3.6%
Cc1nc(-c2ccccc2)sc1CCNC(=O)C(=O)Nc1ccc(F)c(Cl)c1 | / | 14.7%[57 µM] | -1.7% | / | 13.6%[59 µM] | -17.1%
CN(c1ccc(C(=O)NCCSCc2ccco2)cc1)S(C)(=O)=O | 35.5µM* | 42.2% | -28.0% | -9.9% | -35.3%[59 µM] | -2.4%
Cc1ccc(-n2c(C(C)n3nc(C)c([N+](=O)[O-])c3C)n[nH]c2=S)cc1 (stereo not given) | -1.5% | -78.9% | 10.4% | -8.0% | 3.98µM* | 12.6µM*
Cc1cccc(N(Cc2cc3ccccc3[nH]c2=O)C(=O)c2ccco2)c1C | 79.4µM* | 19.1% | -6.5% | -1.9% | 3.4%[12.7 µM] | -10.3%
COc1cccc(OC)c1C(=O)Nc1cccc(C(C)=O)c1 | 9.7% | 2.3% | 8.3% | -19.1% | 28.1%[59 µM] | -13.0%[57.1 µM]
Cn1c(SSc2ccc(-c3cccnc3)n2C)ccc1-c1cccnc1 | / | ? | / | 4.23µM* | / | 50.1µM*
CC(C)C(N)c1csc(Nc2ccc(C(=O)NCCCO)cn2)n1 (stereo not given) | / | / | / | -2.8% | / | /
Fc1ccccc1-c1csc(=Nc2cccnc2)n1CCCn1ccnc1 | 5.5% | -19.0% | 44.7µM* | -8.3% | 44.7µM* | ?
Cc1c(C(=O)N2CCOCC2)c(S(=O)(=O)Nc2ccccc2F)c(C)n1C | 16.6% | 61.1% | 2.5% | -3.4% | 20.7%[59 µM] | -8.4%
CC(C)CN(CCNC(=O)CC1Oc2ccccc2NC1=O)CC(C)C (stereo not given) | 15.1% | 40.1% | -4.1% | -8.0% | ? | -22.1%
Cn1c(=O)cc(OCC(=O)N2CCN(c3ccc(F)cc3)CC2)c2ccccc21 | / | 27.1% | -20.2% | / | -8.2%[59 µM] | -10.4%
CCCNC(=O)c1ccc(-c2nc3ccccc3s2)s1 | -13.1% | 20.5% | 4.47µM* | 3.4% | 21.6% | -23.9%
S=C(Nc1ccc(N2CCOCC2)cc1)Nc1ccc2snnc2c1 | -66.5% | -13.5% | -31.9% | -23.1% | 28.2µM* | ?
Cc1cc(-c2nsc(=O)o2)c(S(C)(=O)=O)s1 | -83.9% | ? | 0.5% | 3.77µM* | 2µM* | ?
CC(C)NC(=O)/C(C#N)=C/c1ccc(N(C)C)o1 | -15.0% | 10.4% | -23.7% | 99.0% | 50.1µM* | -11.5%
CCN(CC)c1ccc(C=C2C(=O)OC3(CCCCC3)OC2=O)cc1 | -25.3% | 25.9% | ? | -22.3% | ? | -31.2%
O=C(N/N=C/c1ccc2c(c1)OCO2)c1ccc(Br)o1 | -27.4% | -7.9% | 79.4µM* | -9.3% | ? | ?
Cc1cc(C)cc(C(=O)N2CCN(Cc3ccc4c(c3)OCO4)CC2)c1 | -1.0% | 17.8% | -1.9% | -1.8% | ? | -17.2%
COc1ccc2c(c1)-c1c(sn(-c3ccccc3)c1=S)C(C)(C)N2 | -4.8% | ? | 8.91µM* | -5.6% | 28.2µM* | 39.8µM*
Cc1ccccc1Nc1c(-c2ccc(N3CCOCC3)cc2)nc2ccc(Br)cn12 | / | ? | ? | / | 7.08µM* | ?
COc1ccc(/C=N/NC(=O)c2cccnc2)cc1CN1CCOCC1 | 6.6% | 34.5% | 0.9% | 1.2% | / | 6.2%
SMILES | Sfp PPTase inh | HP1b binding inh | BAZ2B block | PLK1 PBD inh | G9a inh | JMJD2A Tudor
CC1CCN(Cc2ccc(NC(=O)CC3Oc4ccccc4NC3=O)cc2)CC1 (stereo not given) | -25.1% | 34.4% | 8.9% | -27.7% | 50.1µM* | -26.9%
O=C(NC(Cc1ccccc1)c1nc2ccccc2[nH]1)C1CC(=O)N(c2ccc3c(c2)OCCO3)C1 (stereo not given) | ? | 34.5% | ? | 2.8% | 12.6µM* | ?
Nc1ccc(C(=O)N(CCO)CCO)cc1 | 20.5% | 23.8% | -24.2% | 9.4% | -3.9% | -8.6%
COc1ccccc1NC(=O)CSc1nnc(Cc2cccn2C)n1CCc1ccccc1 | 6.9% | -11.2% | 50.1µM* | 0.1% | ? | ?
c1ccc2[nH]c(CCCc3nc4ccccc4[nH]3)nc2c1 | 16.1% | 54.0% | -5.6% | -8.0% | 56.2µM* | -11.9%
CS(=O)(=O)c1cnc2c(S(=O)(=O)c3ccccc3)cnn2c1N | 8.1% | 1.2% | -25.0% | -7.1% | ? | 28.2µM*
COc1cc(C(=O)OCc2cc(=O)oc3c(C)c(C)ccc23)ccc1OC(F)F | -4.5% | -5.8% | 5.4% | 23.8µM* | 16.2% | ?
C=CCc1ccc(OCCOCCOc2ccc(C)cc2[N+](=O)[O-])c(OC)c1 | 11.4% | 50.8% | 4.9% | -11.3% | 35.4% | -13.9%
O=C(c1ccncc1)N(Cc1ccccc1)Cc1nc2ccccc2c(=O)[nH]1 | -2.0% | 39.4% | 3.0% | -6.1% | 14.8%[12.7 µM] | -21.4%
CCn1cc(C(=O)OCC(=O)Nc2cccc(C(C)=O)c2)c(=O)c2ccc(C)nc21 | / | 8.1% | -1.3% | / | -5.8%[59 µM] | -11.3%
C=CCNCC#CCOc1ccc(OC)cc1 | -18.6% | ? | ? | 0.6% | 10µM* | 6.31µM*
CC(=O)Nc1ccccc1OC1=N[S+](=O)([O-])c2ccccc21 | / | / | / | / | / | -9.9%
CC(C)ON(CC(=O)NO)S(=O)(=O)c1ccc(-c2ccccc2)cc1 | 20.4% | / | / | / | / | /
CC1=C(C#N)C(=O)NC1(C)O (stereo not given) | / | / | / | -4.5% | / | /
COc1cccc2cc(C(=O)N3CCN(C45CC6CC(CC(C6)C4)C5)CC3)c(=O)oc12 | -9.0% | -10.7% | -3.3% | 26.7µM* | ? | -18.3%[11.4 µM]
CCCNC(=O)CCNC(=O)c1ccc(C(C)(C)C)cc1 | 9.7% | 9.0% | -6.5% | -4.2% | ? | -9.5%
Cc1ccc(NS(=O)(=O)N2CCCCC2)cc1 | / | 25.5% | / | -0.6% | / | -2.1%
CCc1ccc(-c2nc(CS(=O)CC(=O)NCc3ccc4c(c3)OCO4)c(C)o2)cc1 (stereo not given) | -4.8% | 15.7% | -32.3% | ? | 39.8µM* | -25.0%
Cc1ccc(OCCCn2ccnc2)c(Br)c1 | 0.4% | ? | 56.2µM* | -13.6% | 14.1µM* | 22.4µM*
CCCCOc1ccc(CNC(=O)c2ccc(NC(=O)N3CCCCc4ccccc43)cc2)cc1 | / | 16.1% | -8.4% | / | 2.2%[59 µM] | -18.3%
C[C@H]1CNC(=O)C(=O)N1C[C@H](Cc1ccc(O)cc1)NC(=O)CC12CC3CC(CC(C3)C1)C2 | 3.5% | 29.8% | -2.4% | -9.9% | 70.8µM* | -14.0%
COc1ccc(NC(=O)CN2C(=O)NC(C)(c3ccccc3)C2=O)cc1Cl (stereo not given) | 25.1% | -11.8% | -1.1% | -3.0% | 14.0% | -23.6%
